# “And” between values parts separate entries of the source, which are not always exact repeats. Equal values may be shown once. Results filed as inconclusive are left out. Where a call stands in place of a potency, no number is given. More than one record can exist for a structure, and the calls need not agree. The source made the active and inactive calls. Unless noted, calls come from the whole dose curve.
# What was measured:
# [1] = qHTS assay to identify small molecule antagonists of the sonic hedgehog signaling (Shh) pathway (AID 1259369); note: nearly all actives have a fitted effect of over 45% in size; note: potency is the fitted concentration of half-maximal effect
# How it was run: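 Gli1 transcriptional reporter (firefly Luc) in NIH/3T3 background, conditioned-medium activated. 24hr exposure, luminescence endpoint.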
# [2] = qHTS assay to identify small molecule agonists of the androgen receptor (AR) signaling pathway in the presence of an antagonist - cell viability counter screen (AID 1259379; active = well fitted curve in the direction sought with a large enough effect in the repeat runs; an effect the other way counts as inactive or inconclusive; note: nearly all actives have a fitted effect of over 25% in size; note: potency is the fitted concentration of half-maximal effect;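 for activity change, negative = cytotoxicity: MDA-kb2 human breast cancer cells carrying an MMTV luciferase reporter; series mostly up to about 92 µM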)
# How it was run: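 Counter screen for cell viability run in parallel with the AR agonist-mode luciferase assay. MDA-kb2 cells were co-treated with nilutamide (3.0uM final) and compounds, then incubated 16 hr at 37C, and CellTiter-Fluor fluorescence was measured.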
# [3] = qHTS assay to identify small molecule agonists of the estrogen receptor beta (ER-beta) signaling pathway - cell viability counter screen (AID 1259380; active = well fitted curve in the direction sought with a large enough effect in the repeat runs; an effect the other way counts as inactive or inconclusive; note: nearly all actives have a fitted effect of over 30% in size; note: potency is the fitted concentration of half-maximal effect)
# How it was run: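 In this qHTS counter screen, HEK293T cells carrying an ER-beta/UAS beta-lactamase reporter, grown in 2% charcoal-stripped FBS, received compound for 16 hr; ATP-based CellTiter-Glo luminescence was then read after 30 min at room temperature.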
# [4] = qHTS assay to identify small molecule antagonists of the estrogen receptor beta (ER-beta) signaling pathway - cell viability counter screen (AID 1259382; active = well fitted curve in the direction sought with a large enough effect in the repeat runs; an effect the other way counts as inactive or inconclusive; note: nearly all actives have a fitted effect of over 55% in size; note: potency is the fitted concentration of half-maximal effect;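 for activity change, negative = cytotoxicity: HEK293T cells carrying ER-beta-UAS-bla reporter stimulated with estradiol; series mostly up to about 92 µM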)
# How it was run: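 HEK293T ER-beta-UAS-bla, 2% charcoal-stripped FBS; compounds + 1nM E2 16 hr 37C; CellTiter-Glo luminescence, 30 min RT.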
# [5] = qHTS assay to identify small molecule agonists or antagonists of the thyroid stimulating hormone receptor (TSHR) signaling pathway - wild type cell line counter screen (AID 1259384)
# How it was run: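 Counter screen in untransfected Hek293: compounds (15-point titration, triplicate) plus phosphodiesterase inhibitor Ro20-1724 added after 18 h plating; 30 min RT. Intracellular cAMP via competitive d2/cryptate immunoassay, 1 h incubation.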
# [6] = molecular target: Thyrotropin receptor (Homo sapiens) (UniProt P16473); assay: qHTS assay to identify small molecule antagonists of the thyroid stimulating hormone receptor (TSHR) signaling pathway (AID 1259385); note: nearly all actives have a fitted effect of over 20% in size
# Chain of Thyrotropin receptor (Homo sapiens) (P16473 whole entry, looked up): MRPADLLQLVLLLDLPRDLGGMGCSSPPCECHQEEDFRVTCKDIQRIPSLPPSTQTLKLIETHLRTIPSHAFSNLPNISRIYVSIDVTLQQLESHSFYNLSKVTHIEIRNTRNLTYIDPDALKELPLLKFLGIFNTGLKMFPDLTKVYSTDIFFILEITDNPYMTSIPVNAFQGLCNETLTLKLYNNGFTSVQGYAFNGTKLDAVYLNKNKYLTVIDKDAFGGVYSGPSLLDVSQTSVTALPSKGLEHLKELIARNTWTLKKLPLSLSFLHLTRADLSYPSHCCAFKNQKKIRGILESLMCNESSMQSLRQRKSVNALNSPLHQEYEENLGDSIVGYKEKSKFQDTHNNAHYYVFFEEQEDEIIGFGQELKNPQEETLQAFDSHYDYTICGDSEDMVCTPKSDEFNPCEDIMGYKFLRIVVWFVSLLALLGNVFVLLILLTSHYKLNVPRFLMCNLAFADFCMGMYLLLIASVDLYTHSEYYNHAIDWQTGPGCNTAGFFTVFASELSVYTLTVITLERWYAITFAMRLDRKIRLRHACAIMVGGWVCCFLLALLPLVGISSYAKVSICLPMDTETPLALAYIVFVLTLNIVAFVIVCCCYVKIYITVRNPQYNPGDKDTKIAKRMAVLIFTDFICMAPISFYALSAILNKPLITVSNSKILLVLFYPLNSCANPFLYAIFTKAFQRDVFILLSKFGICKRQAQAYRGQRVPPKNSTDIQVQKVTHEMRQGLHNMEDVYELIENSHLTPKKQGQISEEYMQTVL
# How it was run: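 Antagonist mode: compound-treated TSHR-expressing HEK293 cells were stimulated with 1.5 ng/mL TSH (final) in presence of Ro20-1724 for 30 min at RT. HTRF cAMP detection after 1 h; each compound tested at 15 concentrations, triplicate.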
# [7] = molecular target: Estrogen receptor beta (Homo sapiens) (UniProt Q92731); assay: qHTS assay to identify small molecule agonists of the estrogen receptor beta (ER-beta) signaling pathway (AID 1259377; active = well fitted activation curve with a large enough effect in the signal ratio in the repeat runs, not every such curve was filed as active; the % refers to the signal ratio)
# Chain of Estrogen receptor beta (Homo sapiens) (Q92731 whole entry, looked up): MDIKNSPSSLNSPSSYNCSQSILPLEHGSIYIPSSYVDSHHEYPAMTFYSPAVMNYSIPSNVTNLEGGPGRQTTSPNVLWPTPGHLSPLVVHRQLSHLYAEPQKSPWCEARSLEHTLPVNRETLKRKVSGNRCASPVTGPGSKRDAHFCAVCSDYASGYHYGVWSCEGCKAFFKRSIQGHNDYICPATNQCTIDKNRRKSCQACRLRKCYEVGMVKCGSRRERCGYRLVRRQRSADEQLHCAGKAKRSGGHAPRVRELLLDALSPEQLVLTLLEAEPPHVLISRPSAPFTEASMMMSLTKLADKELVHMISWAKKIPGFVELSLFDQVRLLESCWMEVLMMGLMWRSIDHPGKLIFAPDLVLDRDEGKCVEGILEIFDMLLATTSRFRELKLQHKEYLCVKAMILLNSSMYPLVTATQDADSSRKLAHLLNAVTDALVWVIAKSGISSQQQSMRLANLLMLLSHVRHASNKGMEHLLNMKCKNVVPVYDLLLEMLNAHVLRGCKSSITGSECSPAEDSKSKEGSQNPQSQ
# How it was run: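 Ratiometric beta-lactamase FRET read-out came after 2 h substrate loading at room temperature. It followed 16 h compound treatment at 37C of GripTite HEK293T cells carrying a UAS-bla reporter, plated in 2% charcoal-stripped FBS medium.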
# [8] = molecular target: Estrogen receptor beta (Homo sapiens) (UniProt Q92731); assay: qHTS assay to identify small molecule antagonists of the estrogen receptor beta (ER-beta) signaling pathway (AID 1259378; active = well fitted inhibition curve with a large enough effect in the signal ratio in the repeat runs, not every such curve was filed as active; the % refers to the signal ratio; note: potency is the fitted concentration of half-maximal effect)
# How it was run: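 Antagonist mode: compounds added to beta-lactamase reporter HEK293T ER-beta-UAS cells stimulated with E2 (1nM final), 16 hr at 37C. LiveBLAzer B/G FRET substrate, 2 hours room temperature, fluorescence read-out.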
# [9] = molecular target: Estrogen receptor (Homo sapiens) (UniProt P03372); assay: qHTS assay to identify small molecule agonists of the estrogen receptor alpha (ER-alpha) signaling pathway in the presence of an antagonist (AID 1259383); note: top concentration of the series differs between compounds; nearly all actives have a fitted effect of over 15% in size
# Chain of Estrogen receptor (Homo sapiens) (P03372 whole entry, looked up): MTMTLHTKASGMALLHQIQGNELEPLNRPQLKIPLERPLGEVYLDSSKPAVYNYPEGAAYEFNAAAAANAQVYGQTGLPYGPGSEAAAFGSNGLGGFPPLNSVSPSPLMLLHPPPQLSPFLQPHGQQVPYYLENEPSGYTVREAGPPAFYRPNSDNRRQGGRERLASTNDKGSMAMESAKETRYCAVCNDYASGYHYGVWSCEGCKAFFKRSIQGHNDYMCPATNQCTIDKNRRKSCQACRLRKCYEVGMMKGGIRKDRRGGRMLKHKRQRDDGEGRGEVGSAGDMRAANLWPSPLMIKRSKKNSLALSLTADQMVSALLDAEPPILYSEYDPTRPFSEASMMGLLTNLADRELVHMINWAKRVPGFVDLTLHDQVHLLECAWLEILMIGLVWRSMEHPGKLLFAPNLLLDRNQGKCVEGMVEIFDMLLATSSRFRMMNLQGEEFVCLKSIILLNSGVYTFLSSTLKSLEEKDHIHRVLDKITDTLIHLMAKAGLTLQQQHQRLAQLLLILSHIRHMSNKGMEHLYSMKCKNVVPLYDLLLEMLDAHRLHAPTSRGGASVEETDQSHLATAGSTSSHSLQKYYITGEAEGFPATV
# How it was run: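 ER-alpha agonism measured under antagonist challenge: 10.0nM ICI-182,780 (final) plus compound, 15 concentrations, 22hr, VM7Luc4E2 ERE-luciferase cells. Read by luminescence.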
# [10] = molecular target: Androgen receptor (Homo sapiens) (UniProt P10275); assay: qHTS assay to identify small molecule agonists of the androgen receptor (AR) signaling pathway in the presence of an antagonist (AID 1259381); note: nearly all actives have a fitted effect of over 15% in size
# Chain of Androgen receptor (Homo sapiens) (P10275 whole entry, looked up): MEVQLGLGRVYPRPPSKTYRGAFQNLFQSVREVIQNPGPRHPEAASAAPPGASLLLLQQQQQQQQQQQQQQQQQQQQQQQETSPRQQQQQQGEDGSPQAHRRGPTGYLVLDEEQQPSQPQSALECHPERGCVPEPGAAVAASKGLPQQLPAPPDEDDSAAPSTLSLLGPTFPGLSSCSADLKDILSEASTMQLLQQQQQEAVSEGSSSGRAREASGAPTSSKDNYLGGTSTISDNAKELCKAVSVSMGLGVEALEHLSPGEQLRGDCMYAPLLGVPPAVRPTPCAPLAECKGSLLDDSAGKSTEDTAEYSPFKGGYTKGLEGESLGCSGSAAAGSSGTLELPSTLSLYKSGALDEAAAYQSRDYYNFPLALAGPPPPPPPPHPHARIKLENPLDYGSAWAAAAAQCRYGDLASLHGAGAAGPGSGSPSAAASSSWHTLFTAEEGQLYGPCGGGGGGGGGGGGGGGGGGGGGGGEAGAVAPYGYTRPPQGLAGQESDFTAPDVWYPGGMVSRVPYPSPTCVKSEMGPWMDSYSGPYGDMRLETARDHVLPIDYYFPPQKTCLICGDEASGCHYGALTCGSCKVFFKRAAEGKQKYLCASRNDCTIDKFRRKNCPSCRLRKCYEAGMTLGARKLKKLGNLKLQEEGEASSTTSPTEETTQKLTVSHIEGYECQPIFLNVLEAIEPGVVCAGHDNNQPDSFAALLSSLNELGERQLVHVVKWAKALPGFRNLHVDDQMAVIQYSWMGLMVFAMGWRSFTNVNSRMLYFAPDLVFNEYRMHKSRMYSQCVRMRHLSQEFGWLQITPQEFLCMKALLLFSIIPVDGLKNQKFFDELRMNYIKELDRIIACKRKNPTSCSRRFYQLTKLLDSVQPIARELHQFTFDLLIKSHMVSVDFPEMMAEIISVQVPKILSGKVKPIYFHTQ
# How it was run: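 AR antagonist background: nilutamide 3.0uM final. Cell line: MDA-kb2, MMTV-driven luciferase, responsive to both AR and GR. Exposure 16hr, 37C, no CO2; ONE-Glo luminescence.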
smiles,measurement,setting,value
NNCCc1ccccc1,Potency,[1],inactive
same,Potency,[2],inactive
same,Potency,[3],inactive
same,Potency,[4],inactive
same,Potency,[5],inactive
same,Potency,[6],inactive
C=CC(=O)OCCCCCCCC,outcome,[7],inactive
same,Potency,[8],inactive
same,Potency,[2],inactive
same,Potency,[3],inactive
same,Potency,[4],inactive
same,Potency,[9],inactive
same,Potency,[5],inactive
same,Potency,[6],inactive
CC(=O)N[C@@H](CS)C(=O)O,outcome,[7],inactive
same,Potency,[8],inactive
same,Potency,[2],inactive
same,Potency,[3],inactive
same,Potency,[4],inactive
same,Potency,[9],inactive
same,Potency,[5],inactive
same,Potency,[6],inactive
O=Nc1ccc(Nc2ccccc2)cc1,outcome,[7],inactive
same,Potency,[8],68.6 µM (active)
same,Potency,[3],61.4 µM (active) and 48.6 µM (active)
same,Potency,[10],inactive
same,Potency,[4],61.4 µM (active)
same,Potency,[9],inactive
CC(COc1ccccc1)N(CCCl)Cc1ccccc1 (stereo unspecified),Potency,[1],43.3 µM (active) and inactive
same,Potency,[3],54.5 µM (active)
same,Potency,[4],inactive
same,Potency,[5],inactive
same,Potency,[6],inactive
NC(Cc1ccc(Cl)cc1)C(=O)O (stereo unspecified),"activity change, negative = inhibition",[1],23.4% [at 0.349 µM] (inactive)
same,"activity change, negative = cytotoxicity",[3],-2.17% [at 0.349 µM] (inactive)
same,"activity change, negative = cytotoxicity",[4],-0.284% [at 0.349 µM] (inactive)
same,cAMP activity change,[5],"-3.62% [at 0.349 µM, stronger effect = higher value] (inactive)"
same,"activity change, negative = inhibition",[6],0.481% [at 0.349 µM] (inactive)
NCCO,Potency,[1],inactive and 15.4 µM (active)
same,Potency,[3],inactive
same,Potency,[4],inactive
same,Potency,[9],inactive
same,Potency,[5],inactive
same,Potency,[6],inactive
CC(=O)C1=C(C)[C@@H]2C[C@@]3(C1)[C@H](C)CC[C@H]3C2(C)C,outcome,[7],inactive
same,Potency,[8],inactive
same,Potency,[2],inactive
same,Potency,[3],inactive
same,Potency,[4],inactive
same,Potency,[9],inactive
same,Potency,[5],inactive
CCN(CC)c1ccc2c(C)cc(=O)oc2c1,Potency,[1],24.5 µM (active) and 54.5 µM (active)
same,Potency,[4],inactive
same,Potency,[9],inactive
same,Potency,[5],inactive
same,Potency,[6],inactive
CC1COc2c(N3CCN(C)CC3)c(F)cc3c(=O)c(C(=O)O)cn1c23 (stereo unspecified),Potency,[1],inactive
same,Potency,[2],inactive
same,Potency,[3],inactive
same,Potency,[4],inactive
same,Potency,[5],inactive
same,Potency,[6],inactive
O=C(Cl)c1cccc(C(=O)Cl)c1,outcome,[7],inactive
same,Potency,[8],inactive
same,Potency,[2],inactive
same,Potency,[3],inactive
same,Potency,[4],inactive
same,Potency,[5],inactive
same,Potency,[6],inactive
CCOC(=O)C(C)C(C)=O (stereo unspecified),outcome,[7],inactive
same,Potency,[8],inactive
same,Potency,[2],inactive
same,Potency,[3],inactive
same,Potency,[4],inactive
same,Potency,[5],inactive
same,Potency,[6],inactive
O=C(Nc1ccccc1SSc1ccccc1NC(=O)c1ccccc1)c1ccccc1,Potency,[1],4.88 µM (active) and 5.45 µM (active)
same,Potency,[4],inactive
same,Potency,[9],inactive
same,Potency,[5],inactive
same,Potency,[6],inactive
CCOc1ccccc1C(N)=O,outcome,[7],inactive
same,Potency,[8],inactive
same,Potency,[2],inactive
same,Potency,[3],inactive
same,Potency,[10],inactive
same,Potency,[4],inactive
same,Potency,[9],inactive
same,Potency,[5],inactive
same,Potency,[6],inactive
CC(C)(C)c1ccc(O)c(C(C)(C)C)c1,outcome,[7],inactive
same,Potency,[8],inactive
same,Potency,[2],inactive
same,Potency,[3],48.4 µM (active) and 54.5 µM (active)
same,Potency,[4],60.9 µM (active)
same,Potency,[9],inactive
same,Potency,[5],inactive
same,Potency,[6],inactive
O=C(O)CP(=O)(O)O,Potency,[1],inactive
same,Potency,[3],inactive
same,Potency,[4],inactive
same,Potency,[9],inactive
same,Potency,[5],inactive
same,Potency,[6],inactive
CCCCCC(=O)O[C@]1(C(C)=O)CC[C@H]2[C@@H]3CCC4=CC(=O)CC[C@]4(C)[C@H]3CC[C@@]21C,outcome,[7],inactive
same,Potency,[8],6.68 µM (active)
same,Potency,[2],60.7 µM (active) and 29.8 µM (active)
same,Potency,[3],inactive
same,Potency,[4],inactive
same,Potency,[9],inactive
same,Potency,[5],inactive
